# From PubChem
# DT40 TDP1 no CPT – qHTS for Inhibitors of human tyrosyl-DNA phosphodiesterase 1 (TDP1): qHTS in cells in absence of CPT | DT40 Tdp1-/- hTDP1 cells, no CPT, ATP luminescence, 48 h | 15% of 420,000 active | Potency, µM (titrated, usually from 46.2 µM), without a hit: top-dose activity change, negative = growth inhibition, usual class: inhibitors | AID 686978, 2013; also: % is scaled to controls: 0 for no effect and ±100 for the full control effect; nearly all actives have a fitted effect of over 55% in size
#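 Chicken DT40 Tdp1-/- cells complemented with human TDP1, screened without camptothecin (DMSO vehicle only), 400 cells/well. Compounds pin-transferred, cells incubated at 37 °C for at least 48 hr. Growth read as ATP-dependent luminescence (CellTiter-Glo, 30 min at RT).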
# DT40 TDP1 CPT – qHTS for Inhibitors of human tyrosyl-DNA phosphodiesterase 1 (TDP1): qHTS in cells in presence of CPT; chicken DT40 Tdp1-/-;hTDP1 cells + 20 nM CPT, ATP luminescence, 48 h; Potency, µM (highest dose often 46.2 µM), without a hit: at the top dose activity change, negative = growth inhibition, most hits filed as inhibitors; 12% of 420,000 active; also: % is scaled to controls: 0 for no effect and ±100 for the full control effect; nearly all actives have a fitted effect of over 55% in size
#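 Chicken DT40 Tdp1-/- cells stably complemented with human TDP1 were seeded at 400 cells/well in medium containing 20 nM camptothecin, exposed to pin-transferred compounds, and grown at 37 °C for at least 48 hr. Viability was read as ATP luminescence.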
# HepG2 tox – qHTS for Inhibitors of TGF-b: Cytotox Counterscreen; AID 588856, 2011; HepG2 CAGA-GFP viability, ATP luminescence, 18 h; Potency, µM (top dose mostly 46.1 µM), for the others: at the highest dose activity change, negative = cytotoxicity, actives largely listed as cytotoxic; 0.76% of 410,000 active
#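 HepG2 CAGA-GFP cells (1000/well, DMEM with 1% FBS) received compound, then TGF-beta at 500 pg/mL final, and were incubated 18 hours at 37 degrees C. Viability was read by CellTiter-Glo luminescence. Media-only wells were set as complete cell-killing and DMSO as no toxicity.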
# TGFb SMAD3 inh – qHTS for Inhibitors of TGF-b; HepG2 CAGA-GFP TGF-b/SMAD3 reporter, GFP fluorescence, 18 h; TGF-beta stimulated, 500 pg/mL final; Potency, µM (doses to about 46.1 µM), for inactives: at the top dose activity, negative = inhibition, usual class: inhibitors; 1.2% of 410,000 active; AID 588855, 2011; also: % is scaled to controls: 0 for no effect and ±100 for the full control effect; nearly all actives have a fitted effect of over 65% in size
#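 First, reporter cells (HEPG2 CAGA-GFP) rested 2 h at 37 degrees C. Next, compounds were pinned in and TGF-beta added to 500 pg/mL final. After 18 h, GFP was imaged per cell and summed per well.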
# HT1080-NT tox – qHTS for induction of synthetic lethality in tumor cells producing 2HG: qHTS for the HT-1080-NT fibrosarcoma cell line; HT-1080-NT fibrosarcoma viability, CellTiter-Glo ATP luminescence, 48 h; AID 686970, 2013; Potency, µM (doses to about 46.1 µM), for the others: at the top dose activity, negative = less viability, actives largely listed as cytotoxic; 1.6% of 360,000 active;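 also: NT is the 2HG producing partner of a matched IDH1 knockdown line; 0% = DMSO-treated cells and -100% = media-only wells without cells; nearly all actives have a fitted effect of over 55% in size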
#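 Compounds were tested in concentration-response format on HT-1080-NT cells for 48 hours at 37 degrees C. Cell viability came from CellTiter-Glo luminescence; curves were classified by r2, response magnitude and activity.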
# HT1080 IDH1KD tx – qHTS for induction of synthetic lethality in tumor cells producing 2HG: qHTS for the HT-1080-IDH1KD cell line | HT-1080 IDH1 knockdown viability, ATP luminescence, 48 h | 2% of 360,000 active | AID 686971, 2013 | Potency, µM (series often up to 46.1 µM), without a hit: at the top dose activity, negative = toxicity, usual class: cytotoxic;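 also: 0% = DMSO wells and -100% = cell-free medium wells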
#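 HT-1080-IDH1KD cells (IDH1 knocked down), 750/well in RPMI with 5% FBS, treated with compound 48 h at 37 degrees C. Viability by CellTiter-Glo luminescence, normalised to DMSO and no-cell wells; concentration-response curves classed.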
# * = called active by the depositor; u = inconclusive; x = no result given. Compounds with a hit are over-represented: about 17% of the library has one in this group of screens. Calls follow the shape of the dose curve; as a rule, active = well fitted curve in the direction sought with a large enough effect; inconclusive = small, poorly fitted or top-dose-only effect, or another doubt; inactive = no such curve, though single readings can be large; an effect the other way counts as inactive or inconclusive. Potency is read from the fitted curve at half-maximal effect.
SMILES,DT40 TDP1 no CPT,DT40 TDP1 CPT,HepG2 tox,TGFb SMAD3 inh,HT1080-NT tox,HT1080 IDH1KD tx
Cc1ccc(CN2CCCn3nc(C(=O)NCc4ccc(OC(C)C)cc4)cc3C2=O)cc1,16µM*,18µM*,-28%,0%,x,x
COc1ccccc1N1CCN(CCOc2c(OC)cccc2OC)CC1,u,18µM*,-24%,-18%,-25%,-29%
O=C(c1noc2c1CCCCC2)N1CCN(C(c2ccccc2)c2ccccc2)CC1,21µM*,13µM*,3%,3%,4%,9%
CC(C)(C)c1ccc(/C=C/C(=O)Nc2ccc(S(N)(=O)=O)cc2)cc1,8.2µM*,6.5µM*,-105%,u,x,x
Cc1cc2ccccc2n1CCNC(=O)c1cccc(Br)c1,12µM*,21µM*,-30%,u,x,x
CCOC(=O)c1cc(S(=O)(=O)Nc2cc(OC)ccc2OC)[nH]n1,u,u,-31%,-11%,x,x
O=C(Nc1ccc(NC(=O)c2cccs2)cc1)c1cccs1,-13%,-14%,0%,21%,-20%,-17%
O=C(CSCC(=O)N1CCOCC1)Nc1nc(-c2ccccc2)cs1,-11%,-5%,18%,2%,0%,0%
CCCCCCN1C[C@H](O)[C@@H](n2cc(C3CC3)nn2)C[C@@H]1c1ccccc1,23µM*,u,-11%,-4%,2%,-1%
Cc1ccn2c(-c3csc(NCc4ccccc4)n3)c(C)nc2c1,15µM*,u,-22%,u,u,u
COC(=O)c1ccccc1NC(=O)C12CC3CC(C1)CC(n1cnc(Cl)n1)(C3)C2,16µM*,21µM*,-38%,-5%,u,-1%
CCOc1ccc(/C=N/Nc2ccc(Cl)nn2)c(O)c1,0.58µM*,1.2µM*,-26%,u,-17%,0%
Cc1ccc(-n2nc3c(=O)n(C(C)C(=O)NCc4ccc(OC(C)C)cc4)nc(C)c3c2C)cc1 (stereo not drawn),13µM*,16µM*,-36%,u,x,x
NC(Cc1ccc(C(F)(F)F)cc1)c1csc(Nc2ccc(C(=O)NCCCO)cn2)n1 (stereo not drawn),16µM*,u,-91%,u,u,u
CCN(C(=O)CN1CCN(C)CC1)c1cccc2ccccc12,-1%,0%,-5%,-5%,12%,13%
COc1ccc(C(=O)NCc2nnc(SCC(=O)Nc3cc(OC)ccc3OC)o2)cc1,31%,-1%,-23%,-7%,-1%,10%
COc1ccc(CN2CCN(S(=O)(=O)c3ccccc3)CC2)c(OC)c1,15µM*,u,5%,-23%,3%,7%
CSc1ccc(Cn2c(C)c(C(=O)NCc3ccc4c(c3)OCO4)sc2=O)cc1,15µM*,u,-33%,-11%,-8%,-9%
C=Cn1cc[n+](CC(=O)C(C)(C)C)c1,3%,-4%,3%,19%,7%,5%
CN(C(=O)CC1C(=O)NCCN1Cc1ccccc1C(F)(F)F)C1CCOCC1 (stereo not drawn),21µM*,u,-6%,-2%,10%,6%
Cc1ccc(NC(=O)Cn2c(=O)n(Cc3ccc4c(c3)OCO4)c(=O)c3ccccc32)c(C)c1,-28%,-19%,0%,9%,x,x
COC(CNC(=O)c1ccc2c(c1)ncn2-c1ccc(F)cc1F)OC,-6%,-8%,0%,-2%,13%,15%
CCC1N=C(SC)NC(C)=C1C(=O)c1ccccc1 (stereo not drawn),-28%,-20%,6%,7%,-2%,-4%
Cn1c(=O)c2c(nc(NCc3cccnc3)n2Cc2ccccc2Cl)n(C)c1=O,u,u,-2%,7%,11%,5%
Cc1c2cnn(-c3ccccc3)c(=O)c2c(C)n1CC(=O)NCc1ccccc1,-29%,u,-4%,u,x,x
SMILES,DT40 TDP1 no CPT,DT40 TDP1 CPT,HepG2 tox,TGFb SMAD3 inh,HT1080-NT tox,HT1080 IDH1KD tx
O=C(NCCc1ccccc1)c1ccc(CSc2nc3ccncc3n2Cc2ccccc2)cc1,u,4.6µM*,-28%,u,x,x
Cn1nc(C(C)(C)C)cc1N1C(=O)CCC1(C)C(=O)Nc1ccc2c(c1)OCCO2 (stereo not drawn),1%,11%,0%,-1%,21%,10%
Cc1sc(N)nc1-c1ccccc1,-6%,7%,4%,3%,1%,6%
CC(C)N(Cc1nc(-c2ccc3c(c2)OCO3)no1)Cc1nccn1C,u,-27%,-3%,-14%,-1%,-11%
COc1cc(C(C(=O)NC2CCCCC2)N(C(=O)Cc2c[nH]c3ccccc23)c2ccccc2C)cc(OC)c1OC (stereo not drawn),-26%,-7%,1%,u,-19%,-2%
O=C(Nc1nnc(C2CC2)o1)c1ccc(S(=O)(=O)N2CCCCC2)cc1,u,u,-42%,u,-15%,-29%
CC(=O)Nc1cc(-c2ccc(F)cc2)cn2c(-c3ccc(F)cc3)cnc12,18µM*,16µM*,-2%,-3%,u,u
CC1(Cc2ccccc2OC(F)(F)F)C(=O)Nc2ccc(-c3ccsc3)cc21 (stereo not drawn),18µM*,u,-107%,u,u,-8%
N#CC1=C(N)N(c2ccccc2)C(c2ccccc2)C1(C#N)C#N (stereo not drawn),15µM*,16µM*,6%,u,-18%,u
O=C(c1ccccc1)N1CCN(C(=O)c2ccccc2Br)CC1,6%,-12%,-3%,-4%,-3%,0%
CN(Cc1ccccc1)c1nc2c(c(=O)[nH]c(=O)n2C)n1Cc1ccccc1,u,-29%,-3%,16%,4%,7%
O=C(Nc1ccc(N2CCCCC2)c(C(=O)O)c1)c1ccco1,7%,-5%,-8%,-1%,-6%,2%
COc1ccc(OC)c2c1C(=O)C(Cl)=C(Cl)C2=O,0.41µM*,0.23µM*,-103%,3.2µM*,u,3.3µM*
CC(=NNc1ccccc1)C(C)=NNc1ccccc1,-8%,-5%,9%,12%,6%,16%
COc1ccccc1OCc1nc(C#N)c(N2CC(C)CC(C)C2)o1 (stereo not drawn),u,29µM*,-22%,-7%,-7%,-4%
